# Results filed as inconclusive are left out. The source holds several records for some structures; these can differ, active in one and inactive in another. Active and inactive are the calls of the source. Rule for the calls, unless noted: active = hit-call score of the fitted dose curve at least 0.9, where 1 is the maximum; inconclusive = response in the unintended direction; inactive = score below 0.9.
# What was measured:
# [1] = target: Estrogen receptor (Homo sapiens) (UniProt P03372); test: OT_ERa_GFPERaERE_0480: Odyssey Thera (OT) 8-hour HeLa Transcription Induction Assay for Estrogen Receptor (AID 2283381; active = hit-call score of the fitted dose curve at least 0.9, where 1 is the maximum; inactive = score below 0.9)
# Sequence of Estrogen receptor (Homo sapiens) (P03372 whole entry, looked up): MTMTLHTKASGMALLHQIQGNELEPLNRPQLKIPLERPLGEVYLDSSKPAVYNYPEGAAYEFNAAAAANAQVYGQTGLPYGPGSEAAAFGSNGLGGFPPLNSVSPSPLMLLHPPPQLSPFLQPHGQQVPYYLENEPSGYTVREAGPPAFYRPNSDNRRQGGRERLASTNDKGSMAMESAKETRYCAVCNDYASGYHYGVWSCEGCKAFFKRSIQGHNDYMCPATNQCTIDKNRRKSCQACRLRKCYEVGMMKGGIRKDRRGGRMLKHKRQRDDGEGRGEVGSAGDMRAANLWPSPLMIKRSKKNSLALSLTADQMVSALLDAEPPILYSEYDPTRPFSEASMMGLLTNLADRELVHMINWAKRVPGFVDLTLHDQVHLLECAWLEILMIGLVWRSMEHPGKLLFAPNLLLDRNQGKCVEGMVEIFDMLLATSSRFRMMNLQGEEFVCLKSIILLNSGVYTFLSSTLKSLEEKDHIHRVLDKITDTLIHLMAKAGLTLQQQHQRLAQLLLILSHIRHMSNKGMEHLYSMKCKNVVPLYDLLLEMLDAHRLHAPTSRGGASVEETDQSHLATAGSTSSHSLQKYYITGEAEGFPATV
# Summary of the method: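 Fluorescence microscopy with high-content image analysis measures ERE-driven GFP induction in HeLa cells at 8 h post-dose. Increases fitted against DMSO baseline.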
# [2] = target: Estrogen receptor (Homo sapiens) (UniProt P03372); test: OT_ERa_GFPERaERE_0120: Odyssey Thera (OT) 2-hour HeLa Transcription Induction Assay for Estrogen Receptor (AID 2283382)
# Summary of the method: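 Fluorescence-microscopy images of the GFP-ERα/ERE reporter, scored by high-content image algorithms, give the readout. HeLa exposure lasted 2 h, and only signal increase over DMSO was fitted.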
# [3] = target: Retinoic acid receptor RXR-alpha (Homo sapiens) (UniProt P19793); test: OT_NURR1_NURR1RXRa_0480: Odyssey Thera (OT) 8-hour HEK293T Protein Complementation Assay for Nurr1/retinoid X receptor (RXR) (AID 2283385)
# Sequence of Retinoic acid receptor RXR-alpha (Homo sapiens) (P19793 whole entry, looked up, the tested form may be a part): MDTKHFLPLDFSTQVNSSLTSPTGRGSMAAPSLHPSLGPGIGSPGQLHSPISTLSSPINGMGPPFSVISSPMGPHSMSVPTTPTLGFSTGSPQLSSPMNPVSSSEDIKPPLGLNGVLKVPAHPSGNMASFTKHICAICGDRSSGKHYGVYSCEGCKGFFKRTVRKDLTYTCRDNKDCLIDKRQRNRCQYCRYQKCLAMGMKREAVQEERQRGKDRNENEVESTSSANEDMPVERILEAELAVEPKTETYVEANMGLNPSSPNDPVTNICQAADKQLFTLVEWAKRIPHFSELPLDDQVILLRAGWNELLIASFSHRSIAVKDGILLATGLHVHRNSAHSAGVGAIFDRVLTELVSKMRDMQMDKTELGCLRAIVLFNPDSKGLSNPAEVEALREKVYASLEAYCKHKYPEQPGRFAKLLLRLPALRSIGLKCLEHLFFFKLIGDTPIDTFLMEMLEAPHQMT
# Summary of the method: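 Interaction of Nurr1 with RXRα read as reconstituted reporter fluorescence in a HEK293T fragment-complementation system, 8 h post-treatment; increase over DMSO baseline analysed.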
# [4] = target: Retinoic acid receptor RXR-alpha (Homo sapiens) (UniProt P19793); test: OT_NURR1_NURR1RXRa_1440: Odyssey Thera (OT) 24-hour HEK293T Protein Complementation Assay for Nurr1/retinoid X receptor (RXR) (AID 2283386)
# Summary of the method: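 Gain in fluorescence, fitted relative to DMSO, reflects Nurr1–RXRα association in HEK293T cells after 24 h dosing. Bait and prey are each linked to a reporter-protein fragment that reassembles on interaction.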
# [5] = target: Peroxisome proliferator-activated receptor gamma (Homo sapiens) (UniProt P37231); test: OT_PPARg_PPARgSRC1_0480: Odyssey Thera (OT) 8-hour Protein-Complementation Assay for Peroxisome Proliferator-activated Receptor Gamma / SRC-1 Co-activator (AID 2283387);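 note: nuclear to cytoplasmic split Venus YFP fluorescence ratio reporting PPARg SRC-1 interaction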
# Sequence of Peroxisome proliferator-activated receptor gamma (Homo sapiens) (P37231 whole entry, looked up, the tested form may be a part): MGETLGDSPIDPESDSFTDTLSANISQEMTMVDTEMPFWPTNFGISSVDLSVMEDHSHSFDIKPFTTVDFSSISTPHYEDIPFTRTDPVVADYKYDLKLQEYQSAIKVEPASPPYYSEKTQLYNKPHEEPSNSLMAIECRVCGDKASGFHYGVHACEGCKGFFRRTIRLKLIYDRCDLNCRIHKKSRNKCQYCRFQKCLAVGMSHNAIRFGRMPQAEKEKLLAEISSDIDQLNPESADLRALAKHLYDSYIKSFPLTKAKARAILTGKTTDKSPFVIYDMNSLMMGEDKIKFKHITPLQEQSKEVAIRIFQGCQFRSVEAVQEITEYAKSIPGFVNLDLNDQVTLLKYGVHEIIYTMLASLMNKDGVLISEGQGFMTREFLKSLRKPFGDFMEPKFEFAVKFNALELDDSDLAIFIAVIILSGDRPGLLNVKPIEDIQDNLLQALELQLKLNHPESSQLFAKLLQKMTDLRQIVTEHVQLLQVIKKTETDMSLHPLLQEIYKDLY
# Summary of the method: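 Protein-fragment complementation of split Venus YFP reports PPARg/SRC-1 interaction in HEK293T (transfected 48 h before treatment), exposed 8 h. Readout: N/C fluorescence ratio at 488 nm from imaging, Draq5 for segmentation, positive fit relative to DMSO.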
# [6] = target: Bile acid receptor (Homo sapiens) (UniProt Q96RI1); test: OT_FXR_FXRSRC1_0480: Odyssey Thera (OT) 8-hour HEK293T Protein-Complementation Assay for Farnesoid X receptor/SRC-1 Co-activator (AID 2283383)
# Sequence of Bile acid receptor (Homo sapiens) (Q96RI1 whole entry, looked up, the tested form may be a part): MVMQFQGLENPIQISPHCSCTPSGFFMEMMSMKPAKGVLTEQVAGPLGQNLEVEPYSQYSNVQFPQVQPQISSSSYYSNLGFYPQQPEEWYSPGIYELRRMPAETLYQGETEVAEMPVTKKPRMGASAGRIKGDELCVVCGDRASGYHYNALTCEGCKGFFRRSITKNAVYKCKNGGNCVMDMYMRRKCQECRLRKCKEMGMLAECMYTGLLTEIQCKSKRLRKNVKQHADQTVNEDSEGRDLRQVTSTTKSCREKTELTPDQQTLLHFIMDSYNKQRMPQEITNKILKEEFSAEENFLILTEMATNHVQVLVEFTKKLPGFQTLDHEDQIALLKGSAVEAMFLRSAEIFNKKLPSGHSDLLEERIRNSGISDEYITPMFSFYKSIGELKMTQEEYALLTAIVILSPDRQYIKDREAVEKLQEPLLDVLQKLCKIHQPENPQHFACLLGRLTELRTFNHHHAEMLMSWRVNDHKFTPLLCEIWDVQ
# Summary of the method: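 Binding of FXR to coactivator SRC-1 was read as fluorescence from a reconstituted split reporter in HEK293T cells, 8 h after chemical addition. Only increases in signal versus DMSO were fit.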
# [7] = target: Bile acid receptor (Homo sapiens) (UniProt Q96RI1); test: OT_FXR_FXRSRC1_1440: Odyssey Thera (OT) 24-hour HEK293T Protein-Complementation Assay for Farnesoid X receptor/SRC-1 Co-activator (AID 2283384)
# Summary of the method: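 Protein-fragment complementation: FXR and SRC-1 fused to reporter fragments that reassemble on interaction, read by fluorescence intensity. Human HEK293T cells measured 24 h post-dose; positive-direction fit versus DMSO.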
# [8] = target: Peroxisome proliferator-activated receptor gamma (Homo sapiens) (UniProt P37231); test: OT_PPARg_PPARgSRC1_1440: Odyssey Thera (OT) 24-hour Protein-Complementation Assay for Peroxisome Proliferator-activated Receptor Gamma/ SRC-1 Co-activator (AID 2283388);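 note: nuclear to cytoplasmic ratio of reconstituted Venus YFP fluorescence in fixed imaged cells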
# Summary of the method: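 Cells carrying the PPARg/SRC-1 fragment-complementation reporter receive compound for 24 hours, are fixed and counterstained with Draq5, then imaged. Increased nuclear relative to cytoplasmic YFP fluorescence above DMSO baseline indicates binding activity.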
# [9] = CEETOX_H295R_11DCORT: CeeTox H295R High-throughput Steroidogenesis Assay for 11-Deoxycortisol (11DCORT) (AID 2283432; active = hit-call score of the fitted dose curve at least 0.9, where 1 is the maximum; inactive = score below 0.9); conditions: actives raise or lower the signal
# Summary of the method: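 Human adrenal H295R cells were prestimulated with 10 uM forskolin for 48 h, then exposed to test chemical (0.1% DMSO final) for 48 h. Medium 11-deoxycortisol was quantified by MTBE extraction and HPLC-MS/MS; bidirectional fitting relative to DMSO.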
# [10] = CEETOX_H295R_OHPREG: CeeTox H295R High-throughput Steroidogenesis Assay for OH-Pregnenolone (OHPREG) (AID 2283434; active = hit-call score of the fitted dose curve at least 0.9, where 1 is the maximum; inactive = score below 0.9); conditions: actives raise or lower the signal
# Summary of the method: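 H295R, 10 uM forskolin pre-stim 48 h; test chemical 48 h, 0.1% DMSO final. MTBE extraction, reverse-phase C18 HPLC-ESI+ MS/MS of medium. Gain/loss vs DMSO; viability by MTT in same wells.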
smiles,measurement,setting,value
CC(C)(C)c1cc(O)c(C(C)(C)C)cc1O,outcome,[1],inactive
same,outcome,[2],inactive
same,outcome,[3],inactive
same,AC50,[4],33.3 µM (active)
same,outcome,[4],inactive
same,outcome,[5],inactive
Nc1nc(N)c2nc(CNc3ccc(C(=O)N[C@@H](CCC(=O)O)C(=O)O)cc3)cnc2n1,outcome,[1],inactive
same,outcome,[2],inactive
same,outcome,[6],inactive
same,outcome,[7],inactive
same,outcome,[3],inactive
same,outcome,[4],inactive
CN1CCCC1=O,outcome,[1],inactive
same,outcome,[2],inactive
same,outcome,[4],inactive
same,outcome,[5],inactive
same,outcome,[8],inactive
COCCOCCOC,outcome,[1],inactive
same,outcome,[2],inactive
same,outcome,[3],inactive
same,outcome,[4],inactive
same,outcome,[5],inactive
same,outcome,[8],inactive
Nc1ccc2c(c1)C(=O)c1ccccc1C2=O,outcome,[1],inactive
same,outcome,[2],inactive
same,outcome,[5],inactive
same,outcome,[9],inactive
same,outcome,[10],inactive
CCc1c(C(=O)NN2CCCCC2)nn(-c2ccc(Cl)cc2Cl)c1-c1ccc(Br)cc1,outcome,[2],inactive
same,outcome,[6],inactive
same,AC50,[7],1.28 µM (active)
same,outcome,[3],inactive
same,outcome,[4],inactive
same,outcome,[5],inactive
same,outcome,[8],inactive
O=C(O)CCCCC(=O)O,outcome,[2],inactive
same,outcome,[6],inactive
same,outcome,[7],inactive
same,outcome,[3],inactive
same,outcome,[4],inactive
same,outcome,[5],inactive
same,outcome,[8],inactive
CN[C@H]1CC[C@@H](c2ccc(Cl)c(Cl)c2)c2ccc(S(N)(=O)=O)cc21,AC50,[1],12.3 µM (active)
same,outcome,[2],inactive
same,outcome,[5],inactive
same,outcome,[8],inactive
CCCCCCCCCCO,outcome,[2],inactive
same,outcome,[6],inactive
same,outcome,[7],inactive
same,outcome,[3],inactive
same,outcome,[5],inactive
CCOC(=O)C(C)(C)Oc1ccc(Cl)cc1,outcome,[2],inactive
same,outcome,[6],inactive
same,outcome,[7],inactive
same,outcome,[4],inactive
same,outcome,[5],inactive
same,outcome,[8],inactive
CCCCc1ccc2c(n1)[C@@H](c1ccc(OC)cc1C[C@H](C)C(=O)O)[C@H](C(=O)O)[C@H]2c1ccc2c(c1)OCO2,outcome,[2],inactive
same,outcome,[6],inactive
same,outcome,[3],inactive
same,outcome,[4],inactive
same,outcome,[5],inactive
NS(=O)(=O)c1cc2c(cc1Cl)NCNS2(=O)=O,outcome,[2],inactive
same,outcome,[6],inactive
same,outcome,[3],inactive
same,outcome,[4],inactive
same,outcome,[5],inactive
Cc1cc(NC(=O)C(=O)O)cc(C)c1Oc1ccc(O)c2c1CCC2,outcome,[2],inactive
same,outcome,[6],inactive
same,outcome,[7],inactive
same,outcome,[3],inactive
same,outcome,[4],inactive
same,outcome,[9],inactive
same,outcome,[10],inactive
CCCCCCCCCCCC(=O)OC,outcome,[2],inactive
same,outcome,[6],inactive
same,outcome,[7],inactive
same,outcome,[3],inactive
same,outcome,[4],inactive
same,outcome,[5],inactive
same,outcome,[8],inactive
Cc1ccc(N(C)C)cc1,outcome,[1],inactive
same,outcome,[2],inactive
same,outcome,[3],inactive
same,outcome,[4],inactive
same,outcome,[5],inactive
same,outcome,[8],inactive
COc1ccc(C)cc1N,outcome,[1],inactive
same,outcome,[2],inactive
same,outcome,[3],inactive
same,outcome,[4],inactive
same,outcome,[5],inactive
same,outcome,[9],inactive
same,outcome,[10],inactive
c1cc(-c2ccncc2)ccn1,outcome,[1],inactive
same,outcome,[2],inactive
same,outcome,[4],inactive
same,outcome,[5],inactive
same,outcome,[8],inactive
same,outcome,[9],inactive
same,outcome,[10],inactive
CCOc1ccc2c(c1)C(C)=CC(C)(C)N2,outcome,[1],inactive
same,outcome,[2],inactive
same,outcome,[3],inactive
same,outcome,[4],inactive
same,outcome,[5],inactive
same,outcome,[10],inactive
Cc1ccc(Cl)cc1,outcome,[2],inactive
same,outcome,[6],inactive
same,outcome,[3],inactive
same,outcome,[4],inactive
same,outcome,[5],inactive
same,outcome,[8],inactive
C[C@]12C=CC(=O)C=C1CC[C@@H]1[C@@H]2C(=O)C[C@@]2(C)[C@H]1CC[C@]2(O)C(=O)CO,outcome,[1],inactive
same,outcome,[2],inactive
same,outcome,[4],inactive
same,outcome,[5],inactive
Oc1ccc2c(c1)OC[C@@H](N1CCC(O)(c3ccc(F)cc3)CC1)[C@H]2O,outcome,[1],inactive
same,outcome,[2],inactive
same,outcome,[3],inactive
same,outcome,[5],inactive
same,outcome,[9],inactive
same,outcome,[10],inactive
CCCCCCCCCCCCCCCCCC(=O)O,outcome,[1],inactive
same,outcome,[2],inactive
same,outcome,[3],inactive
same,outcome,[4],inactive
same,outcome,[5],inactive
same,outcome,[8],inactive
C=CCc1ccc(O)c(OC)c1,outcome,[1],inactive
same,outcome,[2],inactive
same,outcome,[3],inactive
same,outcome,[5],inactive
same,outcome,[8],inactive
same,outcome,[10],inactive
C=CCOC(=O)c1ccccc1C(=O)OCC=C,AC50,[2],69.7 µM (active)
same,outcome,[6],inactive
same,outcome,[7],inactive
same,outcome,[4],inactive
same,outcome,[5],inactive
O=c1c(O)c(-c2ccc(O)c(O)c2)oc2cc(O)cc(O)c12,outcome,[1],inactive
same,AC50,[2],23.4 µM (active)
same,outcome,[3],inactive
same,outcome,[4],inactive
same,outcome,[5],inactive
same,outcome,[8],inactive
O=c1[nH]cc(F)c(=O)[nH]1,outcome,[2],inactive
same,outcome,[6],inactive
same,AC50,[7],5.73 µM (active)
same,outcome,[3],inactive
same,outcome,[4],inactive
same,outcome,[5],inactive
same,outcome,[8],inactive
CCCCC(CC)COC(=O)CC(C(=O)OCC(CC)CCCC)S(=O)(=O)O (centres undefined),AC50,[1],22.8 µM (active)
same,AC50,[2],21.3 µM (active)
same,outcome,[3],inactive
same,outcome,[5],inactive
CCCCCCCCCCC,outcome,[1],inactive
same,outcome,[2],inactive
same,outcome,[3],inactive
same,outcome,[4],inactive
same,outcome,[5],inactive
same,outcome,[8],inactive
CCCCN(CCCC)CCCC,outcome,[2],inactive
same,outcome,[6],inactive
same,outcome,[7],inactive
same,outcome,[3],inactive
same,outcome,[4],inactive
CCCCCCCCCCCCCCCC,outcome,[1],inactive
same,outcome,[2],inactive
same,outcome,[4],inactive
same,outcome,[5],inactive
OC[C@@H](O)[C@@H](O)[C@H](O)[C@H](O)CO,outcome,[1],inactive
same,outcome,[2],inactive
same,outcome,[3],inactive
same,outcome,[4],inactive
same,outcome,[5],inactive
same,outcome,[8],inactive
Cc1nc(-c2ccc3c(c2)CCN(CCC2CCC(NC(=O)/C=C/c4ccc(F)cc4)CC2)CC3)no1 (centres undefined),outcome,[7],inactive
